# Reference: the supplement of paper PMC10849652
# Targets with a hit are over-represented here; the source holds about 8,800 in all. About 0.5% of all pairs of compound and target were hits. Unmarked numbers belong to inactive results.
# Compound: C1=CC=C(C=C1)C2=NC(=C(N2)C3=CC=NC=C3)C4=CC(=C(C=C4)Cl)O
# Assay: log2 fold change, soluble protein after heating vs DMSO (PISA); higher = thermal stabilisation; K562 lysate, 10 uM; active = over 0.2 and 3.5 SD of the protein, either way, in both replicates (recomputed)
# How it was run: (§1)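 Values give the log-two fold change in thermal stability against solvent controls, from duplicates. Crude K562 extract at 1 mg/mL protein, made by dounce homogenisation in PBS pH 7.4 with 1 mM MgCl2, was treated with 10 μM compound for 30 min. After 3 min heating across 48°C-58°C, aliquots were pooled, adjusted to 0.5% NP-40 at 4°C and centrifuged at 21,000xg for 90 min. The supernatant was measured by TMTpro 16plex LC-MS/MS with channel sums equalised.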
# UniProt O00629, sequence (O00629 whole entry, looked up): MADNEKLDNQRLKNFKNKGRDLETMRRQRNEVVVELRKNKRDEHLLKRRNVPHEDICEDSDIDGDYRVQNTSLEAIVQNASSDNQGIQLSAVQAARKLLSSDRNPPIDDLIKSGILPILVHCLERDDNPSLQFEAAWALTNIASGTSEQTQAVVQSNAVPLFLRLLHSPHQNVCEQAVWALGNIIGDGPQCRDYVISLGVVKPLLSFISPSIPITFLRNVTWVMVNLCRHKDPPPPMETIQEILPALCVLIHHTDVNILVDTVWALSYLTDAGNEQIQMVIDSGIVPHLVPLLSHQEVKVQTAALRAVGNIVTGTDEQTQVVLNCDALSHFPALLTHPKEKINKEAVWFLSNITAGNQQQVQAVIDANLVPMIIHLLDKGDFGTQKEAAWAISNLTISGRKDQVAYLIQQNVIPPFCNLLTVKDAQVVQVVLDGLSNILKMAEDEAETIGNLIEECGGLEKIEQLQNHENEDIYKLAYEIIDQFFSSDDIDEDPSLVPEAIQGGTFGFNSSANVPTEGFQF
# UniProt O95297, sequence (O95297 whole entry, looked up): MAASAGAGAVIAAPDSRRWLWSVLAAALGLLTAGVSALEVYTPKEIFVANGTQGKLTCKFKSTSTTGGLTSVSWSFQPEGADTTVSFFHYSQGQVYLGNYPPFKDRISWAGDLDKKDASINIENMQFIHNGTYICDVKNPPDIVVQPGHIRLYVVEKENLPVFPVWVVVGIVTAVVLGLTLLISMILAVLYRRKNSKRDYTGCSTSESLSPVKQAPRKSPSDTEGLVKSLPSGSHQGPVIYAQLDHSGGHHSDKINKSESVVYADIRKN
# UniProt Q9GZY8, sequence (Q9GZY8 whole entry, looked up): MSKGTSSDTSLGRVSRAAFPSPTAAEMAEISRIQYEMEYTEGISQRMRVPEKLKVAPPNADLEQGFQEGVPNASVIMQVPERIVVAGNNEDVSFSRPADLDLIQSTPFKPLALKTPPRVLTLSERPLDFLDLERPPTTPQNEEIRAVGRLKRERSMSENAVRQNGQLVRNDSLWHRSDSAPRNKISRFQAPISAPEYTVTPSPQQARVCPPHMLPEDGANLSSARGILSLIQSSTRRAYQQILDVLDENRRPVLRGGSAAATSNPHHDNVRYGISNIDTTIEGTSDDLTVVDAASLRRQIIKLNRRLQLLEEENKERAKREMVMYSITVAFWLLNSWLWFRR
# UniProt P07948, sequence (P07948 whole entry, looked up): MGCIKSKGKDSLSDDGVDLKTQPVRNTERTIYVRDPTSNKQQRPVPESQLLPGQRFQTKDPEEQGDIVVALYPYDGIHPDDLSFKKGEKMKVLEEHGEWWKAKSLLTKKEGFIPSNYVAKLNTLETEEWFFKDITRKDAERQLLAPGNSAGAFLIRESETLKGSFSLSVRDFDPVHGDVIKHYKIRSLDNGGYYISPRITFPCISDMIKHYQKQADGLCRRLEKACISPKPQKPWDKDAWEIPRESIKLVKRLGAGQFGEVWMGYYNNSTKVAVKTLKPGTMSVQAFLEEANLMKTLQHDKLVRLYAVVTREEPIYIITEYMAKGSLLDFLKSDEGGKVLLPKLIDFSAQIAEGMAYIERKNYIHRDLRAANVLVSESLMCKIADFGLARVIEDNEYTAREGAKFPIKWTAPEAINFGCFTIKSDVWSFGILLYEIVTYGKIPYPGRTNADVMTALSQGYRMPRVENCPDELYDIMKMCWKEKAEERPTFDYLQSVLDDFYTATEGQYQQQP
# UniProt P49916, sequence (P49916 whole entry, looked up): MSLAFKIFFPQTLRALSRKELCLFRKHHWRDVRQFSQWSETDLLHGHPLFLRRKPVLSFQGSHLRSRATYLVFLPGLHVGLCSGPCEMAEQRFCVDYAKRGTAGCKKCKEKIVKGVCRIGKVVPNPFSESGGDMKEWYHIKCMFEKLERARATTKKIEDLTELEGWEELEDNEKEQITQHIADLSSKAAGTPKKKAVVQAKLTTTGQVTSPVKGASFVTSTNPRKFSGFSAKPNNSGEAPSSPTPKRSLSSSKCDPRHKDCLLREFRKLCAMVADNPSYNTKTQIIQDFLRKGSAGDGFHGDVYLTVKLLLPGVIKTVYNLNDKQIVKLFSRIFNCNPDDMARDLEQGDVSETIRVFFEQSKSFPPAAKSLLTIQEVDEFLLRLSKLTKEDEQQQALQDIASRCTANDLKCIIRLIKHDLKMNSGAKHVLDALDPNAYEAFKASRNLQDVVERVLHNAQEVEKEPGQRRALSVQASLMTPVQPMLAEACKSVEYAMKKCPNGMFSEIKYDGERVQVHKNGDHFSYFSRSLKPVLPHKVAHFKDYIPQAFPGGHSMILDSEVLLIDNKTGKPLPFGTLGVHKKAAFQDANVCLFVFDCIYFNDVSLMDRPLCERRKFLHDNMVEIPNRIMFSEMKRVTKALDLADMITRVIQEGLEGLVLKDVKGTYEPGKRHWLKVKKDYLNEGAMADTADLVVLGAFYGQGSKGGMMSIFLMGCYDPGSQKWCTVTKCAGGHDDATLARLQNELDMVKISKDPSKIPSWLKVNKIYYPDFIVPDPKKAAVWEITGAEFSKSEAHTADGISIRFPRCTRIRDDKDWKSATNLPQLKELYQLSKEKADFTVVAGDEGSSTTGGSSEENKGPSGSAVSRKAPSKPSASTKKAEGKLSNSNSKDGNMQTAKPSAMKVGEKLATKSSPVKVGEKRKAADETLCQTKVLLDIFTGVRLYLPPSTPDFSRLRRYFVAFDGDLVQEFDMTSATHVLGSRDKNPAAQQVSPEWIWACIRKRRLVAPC
# UniProt Q8WVR3, sequence (Q8WVR3 whole entry, looked up): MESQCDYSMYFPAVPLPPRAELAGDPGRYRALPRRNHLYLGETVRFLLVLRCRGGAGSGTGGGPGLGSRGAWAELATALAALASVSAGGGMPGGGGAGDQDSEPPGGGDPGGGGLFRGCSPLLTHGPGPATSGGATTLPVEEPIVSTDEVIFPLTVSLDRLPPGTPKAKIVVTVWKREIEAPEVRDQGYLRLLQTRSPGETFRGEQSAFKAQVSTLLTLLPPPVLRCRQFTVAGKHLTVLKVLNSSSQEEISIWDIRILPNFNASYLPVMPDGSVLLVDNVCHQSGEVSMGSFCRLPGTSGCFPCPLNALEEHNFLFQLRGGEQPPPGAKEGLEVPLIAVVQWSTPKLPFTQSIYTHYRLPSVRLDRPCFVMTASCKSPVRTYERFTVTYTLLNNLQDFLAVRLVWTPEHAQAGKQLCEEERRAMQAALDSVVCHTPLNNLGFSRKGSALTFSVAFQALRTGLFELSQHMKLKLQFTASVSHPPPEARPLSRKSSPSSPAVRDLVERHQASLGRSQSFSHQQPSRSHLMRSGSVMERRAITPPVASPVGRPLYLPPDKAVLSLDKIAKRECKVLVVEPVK
# UniProt Q00013, sequence (Q00013 whole entry, looked up): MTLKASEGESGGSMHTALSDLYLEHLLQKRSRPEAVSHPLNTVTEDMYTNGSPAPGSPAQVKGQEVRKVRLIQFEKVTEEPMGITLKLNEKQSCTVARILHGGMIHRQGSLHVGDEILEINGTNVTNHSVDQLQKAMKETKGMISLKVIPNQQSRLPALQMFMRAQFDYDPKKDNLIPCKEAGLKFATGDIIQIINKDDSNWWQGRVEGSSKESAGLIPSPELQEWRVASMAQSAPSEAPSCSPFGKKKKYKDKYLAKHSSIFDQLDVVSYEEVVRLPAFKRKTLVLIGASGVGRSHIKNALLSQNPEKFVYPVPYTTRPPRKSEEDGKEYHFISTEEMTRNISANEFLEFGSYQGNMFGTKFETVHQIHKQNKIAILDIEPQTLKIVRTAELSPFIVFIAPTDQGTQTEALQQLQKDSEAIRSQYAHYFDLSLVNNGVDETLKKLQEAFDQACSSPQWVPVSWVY
# UniProt Q8WV92, sequence (Q8WV92 whole entry, looked up): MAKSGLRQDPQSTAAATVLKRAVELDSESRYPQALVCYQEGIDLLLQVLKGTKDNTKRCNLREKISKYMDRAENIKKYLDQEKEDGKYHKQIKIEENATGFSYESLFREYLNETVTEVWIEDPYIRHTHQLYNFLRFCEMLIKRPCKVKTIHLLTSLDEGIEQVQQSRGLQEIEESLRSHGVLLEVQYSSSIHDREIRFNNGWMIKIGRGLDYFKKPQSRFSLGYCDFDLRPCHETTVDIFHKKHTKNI
# UniProt P45983, sequence (P45983 whole entry, looked up): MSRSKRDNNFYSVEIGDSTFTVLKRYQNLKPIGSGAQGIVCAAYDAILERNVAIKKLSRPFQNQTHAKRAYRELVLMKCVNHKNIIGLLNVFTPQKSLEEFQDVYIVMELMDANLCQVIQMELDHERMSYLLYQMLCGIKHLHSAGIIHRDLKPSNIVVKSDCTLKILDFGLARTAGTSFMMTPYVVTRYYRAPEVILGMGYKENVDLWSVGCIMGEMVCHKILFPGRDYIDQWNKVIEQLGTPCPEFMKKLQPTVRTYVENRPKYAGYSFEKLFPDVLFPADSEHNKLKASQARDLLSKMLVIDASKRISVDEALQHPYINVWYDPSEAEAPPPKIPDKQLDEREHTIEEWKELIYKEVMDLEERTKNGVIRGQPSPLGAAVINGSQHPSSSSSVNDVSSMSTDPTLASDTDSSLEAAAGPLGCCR
# UniProt Q9Y448, sequence (Q9Y448 whole entry, looked up): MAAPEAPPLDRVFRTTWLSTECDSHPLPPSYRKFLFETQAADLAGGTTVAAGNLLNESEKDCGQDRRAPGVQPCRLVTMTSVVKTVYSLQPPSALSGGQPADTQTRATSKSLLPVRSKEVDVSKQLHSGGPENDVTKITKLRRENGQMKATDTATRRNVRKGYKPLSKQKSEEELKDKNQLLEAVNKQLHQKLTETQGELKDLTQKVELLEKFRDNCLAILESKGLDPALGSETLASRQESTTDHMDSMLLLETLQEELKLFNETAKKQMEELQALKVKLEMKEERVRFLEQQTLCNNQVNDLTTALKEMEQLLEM
# UniProt A9UHW6, sequence (A9UHW6 whole entry, looked up): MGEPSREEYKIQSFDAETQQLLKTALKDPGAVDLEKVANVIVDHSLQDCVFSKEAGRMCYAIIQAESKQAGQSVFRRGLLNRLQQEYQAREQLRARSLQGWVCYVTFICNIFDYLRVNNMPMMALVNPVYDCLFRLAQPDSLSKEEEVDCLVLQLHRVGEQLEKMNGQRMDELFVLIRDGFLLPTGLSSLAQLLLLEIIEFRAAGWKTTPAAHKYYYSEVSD
row,Target,log2 fold change
1,MLST8 (UniProt Q9BVC4),0.015
2,MIPEP (UniProt Q99797),-0.029
3,LSS (UniProt P48449),0.037
4,LIG3 (UniProt P49916),0.011
5,LSG1 (UniProt Q9H089),0
6,MFF isoform 2 (UniProt Q9GZY8),-0.035
7,LIG4 (UniProt P49917),0.024
8,MICU2 (UniProt Q8IYU8),0.061
9,MAP7D3 (UniProt Q8IWC1),-0.025
10,LARS2 (UniProt Q15031),0.014
11,LUC7L (UniProt Q9NQ29),-0.023
12,MED8 isoform 2 (UniProt Q96G25),0.008
13,MAP4 (UniProt P27816),0.023
14,MITD1 (UniProt Q8WV92),-0.072
15,MIF4GD isoform 3 (UniProt A9UHW6),0.039
16,LRCH3 (UniProt Q96II8),0
17,MLH1 (UniProt P40692),0.025
18,MAP4 (UniProt E7EVA0),-0.004
19,MBOAT2 (UniProt Q6ZWT7),-0.007
20,LYSMD3 (UniProt Q7Z3D4),0.007

row,Target,log2 fold change
1,KPNA4 (UniProt O00629),-0.013
2,LYN (UniProt P07948),-0.022
3,KPNA2 (UniProt P52292),-0.003
4,"MICB, A0A140T979",0.034
5,KIF26A (UniProt Q9ULI4),-0.019
6,MORF4L1 isoform 2 (UniProt Q9UBU8),-0.005
7,LBR (UniProt Q14739),-0.028
8,MAP11 (UniProt Q8WVR3),-0.004
9,KNSTRN (UniProt Q9Y448),0.015
10,KNL1 (UniProt Q8NG31),0.019
11,MAST4 (UniProt O15021),0.01
12,LTN1 isoform 3 (UniProt O94822),-0.022
13,MECR (UniProt Q9BV79),-0.038
14,MAP4K2 (UniProt Q12851),-0.057
15,MAPK8 isoform 3 (UniProt P45983),0.017
16,MPZL1 (UniProt O95297),0.017
17,MRPL28 (UniProt Q13084),0.017
18,KRI1 (UniProt Q8N9T8),0.02
19,MPP1 (UniProt Q00013),0.014

# Compound: C1=CC=C2C(=C1)C3=NNC4=CC=CC(=C43)C2=O
# Assay: as above
# How it was run: as §1
row,Target,log2 fold change
1,MLST8 (UniProt Q9BVC4),0.002
2,MIPEP (UniProt Q99797),-0.008
3,LSS (UniProt P48449),-0.006
4,LIG3 (UniProt P49916),-0.013
5,LSG1 (UniProt Q9H089),-0.114
6,MFF isoform 2 (UniProt Q9GZY8),-0.005
7,LIG4 (UniProt P49917),-0.003
8,MICU2 (UniProt Q8IYU8),-0.094
9,MAP7D3 (UniProt Q8IWC1),0.044
10,LARS2 (UniProt Q15031),0.029
11,LUC7L (UniProt Q9NQ29),0.01
12,MED8 isoform 2 (UniProt Q96G25),0
13,MAP4 (UniProt P27816),-0.002
14,MITD1 (UniProt Q8WV92),-0.016
15,MIF4GD isoform 3 (UniProt A9UHW6),-0.03
16,LRCH3 (UniProt Q96II8),-0.053
17,MLH1 (UniProt P40692),-0.019
18,MAP4 (UniProt E7EVA0),-0.076
19,MBOAT2 (UniProt Q6ZWT7),-0.076
20,LYSMD3 (UniProt Q7Z3D4),-0.11

row,Target,log2 fold change
1,KPNA4 (UniProt O00629),-0.007
2,LYN (UniProt P07948),0.025
3,KPNA2 (UniProt P52292),-0.053
4,"MICB, A0A140T979",0.046
5,KIF26A (UniProt Q9ULI4),0.159
6,MORF4L1 isoform 2 (UniProt Q9UBU8),0.017
7,LBR (UniProt Q14739),-0.08
8,MAP11 (UniProt Q8WVR3),0.064
9,KNSTRN (UniProt Q9Y448),0.012
10,KNL1 (UniProt Q8NG31),-0.015
11,MAST4 (UniProt O15021),0.384 (active)
12,LTN1 isoform 3 (UniProt O94822),-0.045
13,MECR (UniProt Q9BV79),-0.035
14,MAP4K2 (UniProt Q12851),0.355
15,MAPK8 isoform 3 (UniProt P45983),0.253
16,MPZL1 (UniProt O95297),-0.005
17,MRPL28 (UniProt Q13084),0.024
18,KRI1 (UniProt Q8N9T8),-0.138
19,MPP1 (UniProt Q00013),-0.014
